# Assay results: PubChem BioAssay (NCATS)
# Results filed as inconclusive are left out. Where a call stands in place of a potency, no number is given. Active and inactive are the calls of the source. Unless noted, the call rests on the fitted dose curve; in most records, active means well fitted curve in the direction sought with a large enough effect; inconclusive means small, poorly fitted or top-dose-only effect, or another doubt; inactive means no such curve, though single readings can be large; an effect the other way counts as inactive or inconclusive.
# Legend:
# [1] = target: Bile acid receptor (Homo sapiens) (UniProt Q96RI1); assay: qHTS assay for small molecule antagonists of farnesoid X receptor signaling (AID 588526; calls by dose curve)
# Bile acid receptor (Homo sapiens), sequence (Q96RI1 whole entry, looked up): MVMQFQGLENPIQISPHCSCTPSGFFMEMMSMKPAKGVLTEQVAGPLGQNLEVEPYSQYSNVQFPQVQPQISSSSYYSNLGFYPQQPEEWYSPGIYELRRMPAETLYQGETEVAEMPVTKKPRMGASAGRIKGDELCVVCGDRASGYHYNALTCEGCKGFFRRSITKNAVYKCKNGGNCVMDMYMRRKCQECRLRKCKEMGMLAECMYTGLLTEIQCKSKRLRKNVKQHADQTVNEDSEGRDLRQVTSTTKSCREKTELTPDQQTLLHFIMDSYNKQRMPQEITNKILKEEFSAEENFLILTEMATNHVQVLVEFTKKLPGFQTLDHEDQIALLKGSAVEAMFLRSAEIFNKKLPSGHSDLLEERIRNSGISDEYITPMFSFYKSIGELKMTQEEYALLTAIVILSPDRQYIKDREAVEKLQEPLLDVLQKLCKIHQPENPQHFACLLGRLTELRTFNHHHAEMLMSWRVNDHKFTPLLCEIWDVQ
# Procedure, shortened: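 Antagonist mode: titrated compounds tested against chenodeoxycholic acid stimulation (normalized to 50 uM CDCA and DMSO) in GeneBLAzer HEK293T cells for 16 h. Beta-lactamase read by CCF4 fluorescence; IC50 from Hill fits.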
# [2] = target: Bile acid receptor (Homo sapiens) (UniProt Q96RI1); assay: qHTS assay for small molecule agonists of farnesoid X receptor signaling (AID 588527; calls by dose curve); conditions: HEK293T FXR-UAS-bla, beta-lactamase ratio, 16 h; activation: stronger effect = higher value
# Procedure, shortened: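 Read-out: beta-lactamase reporter fluorescence with CCF4 substrate in GeneBLAzer FXR-UAS-bla HEK293T cells, after 16 h compound exposure at 37 C. Response scaled between DMSO basal (0%) and chenodeoxycholic acid at 100 uM (100%).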
# [3] = target: Glucocorticoid receptor (Homo sapiens) (UniProt P04150); assay: qHTS assay for small molecule antagonists of glucocorticoid receptor signaling (AID 588533; active means well fitted inhibition curve with a large enough effect in the signal ratio, with a control signal flat, not every such curve was filed as active; the % refers to the signal ratio;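 further: cells stimulated with 2 nM dexamethasone as agonist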)
# Glucocorticoid receptor (Homo sapiens), sequence (P04150 whole entry, looked up): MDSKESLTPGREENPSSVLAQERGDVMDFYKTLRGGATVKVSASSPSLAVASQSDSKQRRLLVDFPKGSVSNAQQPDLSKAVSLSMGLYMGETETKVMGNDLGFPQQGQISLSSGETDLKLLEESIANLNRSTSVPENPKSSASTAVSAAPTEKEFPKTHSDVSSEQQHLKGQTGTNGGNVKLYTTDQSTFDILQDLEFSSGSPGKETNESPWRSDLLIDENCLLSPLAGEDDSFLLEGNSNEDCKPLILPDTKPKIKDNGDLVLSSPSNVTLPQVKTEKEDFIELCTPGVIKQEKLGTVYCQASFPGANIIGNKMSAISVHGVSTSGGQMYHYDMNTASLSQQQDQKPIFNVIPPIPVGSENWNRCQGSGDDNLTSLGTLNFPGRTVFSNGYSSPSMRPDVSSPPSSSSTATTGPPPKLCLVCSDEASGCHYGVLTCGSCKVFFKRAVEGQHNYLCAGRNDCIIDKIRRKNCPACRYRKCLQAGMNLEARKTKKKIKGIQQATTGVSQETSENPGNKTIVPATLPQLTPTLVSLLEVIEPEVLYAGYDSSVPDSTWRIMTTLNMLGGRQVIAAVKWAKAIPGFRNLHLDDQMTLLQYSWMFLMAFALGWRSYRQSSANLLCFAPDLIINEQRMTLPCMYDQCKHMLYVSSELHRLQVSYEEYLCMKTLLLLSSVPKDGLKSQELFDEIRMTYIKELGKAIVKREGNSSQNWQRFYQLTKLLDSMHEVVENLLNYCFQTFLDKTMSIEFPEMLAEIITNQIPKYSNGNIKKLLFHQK
# Procedure, shortened: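 Antagonist-mode qHTS: compound titrations added to GRE-bla HeLa cells, then dexamethasone 2 nM final; 18 h, 37 C. CCF4 FRET fluorescence normalized to dexamethasone and DMSO; IC50 from Hill fit.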
# [4] = qHTS assay for small molecule antagonists of peroxisome proliferator-activated receptor delta signaling (AID 588535; active means well fitted inhibition curve with a large enough effect in the signal ratio, with a control signal flat, not every such curve was filed as active; the % refers to the signal ratio;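 on max response: cells co-treated with a PPAR-delta agonist as stimulator during compound exposure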); conditions: HEK293T PPARd-UAS-bla, beta-lactamase FRET ratio, 18 h; 460 nm channel
# Procedure, shortened: (§1)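 Beta-lactamase reporter read-out (405 nm excitation, 460/530 nm emission) after CCF4 loading for 2 hrs at RT. HEK293T PPAR-delta-UAS-bla cells, 2% charcoal/dextran FBS, compounds for 18 hrs at 37 C. Hill fit gave IC50 and efficacy.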
# [5] = target: Peroxisome proliferator-activated receptor delta (Homo sapiens) (UniProt Q03181); assay: as above
# Peroxisome proliferator-activated receptor delta (Homo sapiens), sequence (Q03181 whole entry, looked up): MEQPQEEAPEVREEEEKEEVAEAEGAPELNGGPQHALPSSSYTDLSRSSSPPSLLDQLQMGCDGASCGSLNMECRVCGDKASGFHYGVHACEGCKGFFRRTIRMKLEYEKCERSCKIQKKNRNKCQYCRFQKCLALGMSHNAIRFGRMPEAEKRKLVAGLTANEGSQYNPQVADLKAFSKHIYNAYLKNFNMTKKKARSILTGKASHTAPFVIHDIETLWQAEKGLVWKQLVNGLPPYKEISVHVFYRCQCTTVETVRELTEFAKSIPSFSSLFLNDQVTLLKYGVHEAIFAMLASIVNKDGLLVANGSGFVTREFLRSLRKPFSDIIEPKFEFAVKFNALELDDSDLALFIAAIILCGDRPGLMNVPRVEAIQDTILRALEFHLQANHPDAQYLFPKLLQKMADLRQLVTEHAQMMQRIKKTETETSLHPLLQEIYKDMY
# Procedure, shortened: as §1
# [6] = target: Peroxisome proliferator-activated receptor gamma (Homo sapiens) (UniProt P37231); assay: qHTS assay for small molecule agonists of peroxisome proliferator-activated receptor gamma signaling (AID 588536; active means well fitted curve in the direction sought with a large enough effect in the signal ratio, with a control signal flat, not every such curve was filed as active; the % refers to the signal ratio)
# Peroxisome proliferator-activated receptor gamma (Homo sapiens), sequence (P37231 whole entry, looked up): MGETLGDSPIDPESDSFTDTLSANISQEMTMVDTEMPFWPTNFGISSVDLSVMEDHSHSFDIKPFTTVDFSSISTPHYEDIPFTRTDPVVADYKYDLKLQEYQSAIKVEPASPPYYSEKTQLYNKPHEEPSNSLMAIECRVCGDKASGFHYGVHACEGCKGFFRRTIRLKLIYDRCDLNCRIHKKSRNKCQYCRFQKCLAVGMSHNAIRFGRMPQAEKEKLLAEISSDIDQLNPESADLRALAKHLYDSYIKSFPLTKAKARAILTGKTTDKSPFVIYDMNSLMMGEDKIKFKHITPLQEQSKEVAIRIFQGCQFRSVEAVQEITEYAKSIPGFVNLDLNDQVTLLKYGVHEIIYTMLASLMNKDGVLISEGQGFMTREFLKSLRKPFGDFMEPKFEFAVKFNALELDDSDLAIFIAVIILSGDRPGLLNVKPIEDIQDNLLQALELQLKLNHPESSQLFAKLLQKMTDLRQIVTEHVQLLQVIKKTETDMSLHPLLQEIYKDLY
# Procedure, shortened: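 Beta-lactamase reporter read-out: CCF4 fluorescence (ex 405, em 460/530 nm) after 2 h at RT. HEK293 GeneBLAzer cells were treated for 16 h at 37 C. Hill fits gave EC50 and efficacy versus 2 uM rosiglitazone (100%) and DMSO (0%).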
# [7] = qHTS assay for small molecule agonists of the antioxidant response element (ARE) signaling pathway (AID 651741; active means well fitted activation curve with a large enough effect in the signal ratio; the % refers to the signal ratio; further: potency means the concentration at half of the fitted maximal effect)
# Procedure, shortened: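 HepG2 ARE-bla reporter cells, 2,000/well; 5 h settle at 37 C/5% CO2; compound pin transfer (23 nL, DMSO); 16 h at 37 C; LiveBLAzer B/G FRET substrate, 2 h RT; fluorescence intensity read.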
# [8] = qHTS assay for small molecule activators of the nuclear factor-kappa B (NF-kB) signaling pathway (AID 651749; active means well fitted activation curve with a large enough effect in the signal ratio; the % refers to the signal ratio); conditions: NF-kB-bla ME-180 cells, beta-lactamase FRET ratio, 16 h; activation: stronger effect = higher value
# Procedure, shortened: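 NF-kB-bla ME-180 cells, 2,000/well; 23 nL compound or DMSO pinned; 16 hr, 37C/5% CO2; beta-lactamase FRET read-out.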
# [9] = qHTS assay for small molecule agonists of the antioxidant response element (ARE) signaling pathway measured by Nrf2-dependant transcriptional activity (AID 720636; active means well fitted curve in the direction sought with a large enough effect in the repeat runs; an effect the other way counts as inactive or inconclusive;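 further: HepG2 cells with an ARE-driven luciferase reporter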)
# Procedure, shortened: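 We exposed ARE-luc HepG2 cells, seeded in assay medium with 1% dialyzed FBS and allowed 6 hr to adhere, to test compounds overnight (16 hr, 37 C) before measuring luciferase with ONE-Glo.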
# [10] = qHTS assay for cell viability of the p53RE-bla HCT-116 cell line (AID 743292); further: nearly all actives have a fitted effect of over 55% in size
# Procedure, shortened: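 In this qHTS counter-screen, metabolically competent p53RE-bla HCT-116 cells were counted via their ATP content. Compounds were applied for 16 h at 37 C and luciferase-coupled luminescence was measured.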
# [11] = target: Nuclear receptor subfamily 1 group I member 2 (Rattus norvegicus) (UniProt Q9R1A7); assay: qHTS assay for small molecule activators of the rat pregnane X receptor (rPXR) signaling pathway (AID 651751; call rule not given here); conditions: rPXR reporter cells, luciferase (One-Glo), 24 h
# Nuclear receptor subfamily 1 group I member 2 (Rattus norvegicus), sequence (Q9R1A7 whole entry, looked up): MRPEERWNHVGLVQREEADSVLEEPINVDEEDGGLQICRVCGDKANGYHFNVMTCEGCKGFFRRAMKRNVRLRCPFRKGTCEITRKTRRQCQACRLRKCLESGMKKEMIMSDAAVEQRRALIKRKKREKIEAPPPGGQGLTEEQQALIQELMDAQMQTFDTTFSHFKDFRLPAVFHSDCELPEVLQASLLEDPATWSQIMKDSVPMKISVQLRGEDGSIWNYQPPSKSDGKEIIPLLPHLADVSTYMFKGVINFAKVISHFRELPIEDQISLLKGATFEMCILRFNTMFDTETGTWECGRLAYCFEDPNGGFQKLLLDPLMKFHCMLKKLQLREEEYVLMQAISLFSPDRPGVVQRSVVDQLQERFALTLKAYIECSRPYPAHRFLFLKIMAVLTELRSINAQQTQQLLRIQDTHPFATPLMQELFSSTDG
# 7G8 = assay: qHTS profiling for inhibitors of Plasmodium falciparum proliferation (AID 504749); further: nearly all actives have a fitted effect of over 60% in size; further: potency means the concentration at half of the fitted maximal effect; conditions: P. falciparum in erythrocytes, SYBR Green DNA, 72 h; series mostly up to 28.7 µM
# Procedure, shortened: (§2)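 SYBR Green fluorescence (ex 485 nm, em 535 nm) reports parasite DNA after 72 h compound exposure of infected red cells at 0.3% parasitemia, 2.5% hematocrit; signal normalized to 0.29 uM artemisinin and vehicle wells.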
# W2 = assay: as above; conditions: P. falciparum in erythrocytes, SYBR Green DNA, 72 h; series mostly up to 28.7 µM
# Procedure, shortened: as §2
# [12] = target: Cytochrome P450 3A4 (Homo sapiens) (UniProt P08684); assay: qHTS Assay for Activators of Cytochrome P450 3A4 (AID 885); further: nearly all actives have a fitted effect of over 65% in size
# Cytochrome P450 3A4 (Homo sapiens), sequence (P08684 whole entry, looked up): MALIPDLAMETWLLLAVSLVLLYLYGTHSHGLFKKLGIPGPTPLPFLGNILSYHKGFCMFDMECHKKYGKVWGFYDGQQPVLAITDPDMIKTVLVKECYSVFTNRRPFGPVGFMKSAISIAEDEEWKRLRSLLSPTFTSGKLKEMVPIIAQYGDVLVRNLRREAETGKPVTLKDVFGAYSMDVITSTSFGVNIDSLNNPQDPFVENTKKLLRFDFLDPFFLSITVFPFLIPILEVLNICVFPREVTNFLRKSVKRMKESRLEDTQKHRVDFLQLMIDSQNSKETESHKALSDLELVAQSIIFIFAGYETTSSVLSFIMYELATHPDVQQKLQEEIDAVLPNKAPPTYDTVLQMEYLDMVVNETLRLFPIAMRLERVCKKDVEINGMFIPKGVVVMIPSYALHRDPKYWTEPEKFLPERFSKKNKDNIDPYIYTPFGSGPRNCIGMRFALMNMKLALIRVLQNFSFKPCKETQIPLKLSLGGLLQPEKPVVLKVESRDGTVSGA
# Procedure, shortened: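 Activators are scored by enhanced luminescence from CYP3A4 conversion of luciferin-PPXE (25uM, equal to KM) to luciferin, after 60 min at RT with an NADPH-regenerating system.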
# [13] = target: Peroxisome proliferator-activated receptor gamma (Homo sapiens) (UniProt P37231); assay: qHTS assay for small molecule antagonists of peroxisome proliferator-activated receptor gamma signaling (AID 588537; active means well fitted inhibition curve with a large enough effect in the signal ratio, with a control signal flat, not every such curve was filed as active; the % refers to the signal ratio;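 further: reporter cells co-stimulated with 50 nM rosiglitazone agonist during compound treatment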)
# Procedure, shortened: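 Read-out: CCF4 fluorescence (ex 405, em 460/530 nm) after 2 h at RT. Cells were HEK293 carrying a UAS-bla reporter and treated 16 h at 37 C with compound plus rosiglitazone (50 nM final). Normalized to rosiglitazone and DMSO.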
# [14] = qHTS assay for small molecule activators of the p53 signaling pathway (AID 651743; active means well fitted activation curve with a large enough effect in the signal ratio, not every such curve was filed as active; the % refers to the signal ratio); conditions: HCT-116 p53RE-bla, beta-lactamase FRET ratio, 16 h; activation: stronger effect = higher value
# Procedure, shortened: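 Reporter: beta-lactamase driven by p53 response elements, stably integrated in HCT-116 cells. Cells seeded at 4,000/well, 5 h preincubation, compound (DMSO) 16 h at 37 C; B/G FRET substrate 2 h RT; fluorescence intensity read.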
# [15] = target: Estrogen receptor (Homo sapiens) (UniProt P03372); assay: qHTS assay for small molecule antagonists of estrogen receptor alpha signaling (AID 588513; active means well fitted curve in the direction sought with a large enough effect in the signal ratio, with a control signal flat, not every such curve was filed as active; the % refers to the signal ratio; further: potency means the concentration at half of the fitted maximal effect)
# Estrogen receptor (Homo sapiens), sequence (P03372 whole entry, looked up): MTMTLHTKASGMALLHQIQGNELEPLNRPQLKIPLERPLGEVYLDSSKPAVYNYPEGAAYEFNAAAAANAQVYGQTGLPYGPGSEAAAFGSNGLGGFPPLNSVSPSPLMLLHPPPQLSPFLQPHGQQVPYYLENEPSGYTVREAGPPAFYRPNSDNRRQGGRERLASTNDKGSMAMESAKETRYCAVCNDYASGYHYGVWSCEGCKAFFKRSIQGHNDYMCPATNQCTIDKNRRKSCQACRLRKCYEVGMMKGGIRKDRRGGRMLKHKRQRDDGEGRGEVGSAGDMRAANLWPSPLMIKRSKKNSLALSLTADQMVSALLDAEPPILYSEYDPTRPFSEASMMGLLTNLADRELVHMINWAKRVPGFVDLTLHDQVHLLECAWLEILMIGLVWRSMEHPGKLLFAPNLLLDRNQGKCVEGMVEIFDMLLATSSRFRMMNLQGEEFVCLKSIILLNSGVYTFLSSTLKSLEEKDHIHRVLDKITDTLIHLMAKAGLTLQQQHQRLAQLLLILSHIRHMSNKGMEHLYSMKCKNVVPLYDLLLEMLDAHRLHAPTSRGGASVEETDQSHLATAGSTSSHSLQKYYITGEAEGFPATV
# Procedure, shortened: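 ER-alpha-UAS-bla GripTite HEK 293 cells in medium with 2% charcoal/dextran-treated FBS were preincubated 4 h at 37 C, dosed with compound (1:2 titration), stimulated with 0.5nM 17-beta-estradiol for 18 h, then read by CCF4 beta-lactamase fluorescence.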
# [16] = target: Androgen receptor (Homo sapiens) (UniProt P10275); assay: qHTS assay for small molecule antagonists of androgen receptor signaling (AID 588516; active means well fitted curve in the direction sought with a large enough effect in the signal ratio, with a control signal flat, not every such curve was filed as active; the % refers to the signal ratio; further: potency means the concentration at half of the fitted maximal effect)
# Procedure, shortened: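 AR-UAS-bla-GripTite HEK 293 cells (2000/well, 5 h at 37 C) received compound titrations, then R1881 at 10 nM final; after 16 h at 37 C, CCF4 dye 2 h RT, beta-lactamase fluorescence read; IC50 from Hill fits.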
# [17] = target: Retinoic acid receptor RXR-alpha (Homo sapiens) (UniProt P19793); assay: qHTS assay for small molecule agonists of retinoid X receptor alpha signaling (AID 588544; calls by dose curve; further: potency means the concentration at half of the fitted maximal effect)
# Retinoic acid receptor RXR-alpha (Homo sapiens), sequence (P19793 whole entry, looked up): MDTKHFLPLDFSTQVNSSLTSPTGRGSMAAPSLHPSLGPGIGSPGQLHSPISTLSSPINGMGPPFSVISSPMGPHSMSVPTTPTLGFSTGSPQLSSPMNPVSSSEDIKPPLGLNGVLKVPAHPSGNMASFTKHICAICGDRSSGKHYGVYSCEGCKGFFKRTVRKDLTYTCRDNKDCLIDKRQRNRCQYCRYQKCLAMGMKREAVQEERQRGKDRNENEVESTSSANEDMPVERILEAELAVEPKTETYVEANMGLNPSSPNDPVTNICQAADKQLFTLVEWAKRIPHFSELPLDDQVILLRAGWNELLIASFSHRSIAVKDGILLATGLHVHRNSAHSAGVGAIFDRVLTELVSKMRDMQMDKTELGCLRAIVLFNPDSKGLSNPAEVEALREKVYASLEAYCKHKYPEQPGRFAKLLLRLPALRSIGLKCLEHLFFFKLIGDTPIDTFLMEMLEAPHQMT
structure (smiles),measurement,setting,value
CC(C)=CC1C(C(=O)OCc2coc(Cc3ccccc3)c2)C1(C)C (configuration not stated),Potency,[1],inactive
same,activation,[2],3.82% (inactive)
same,Potency,[3],inactive
same,max response,[4],-29.1%
same,Potency,[5],inactive
same,Potency,[6],inactive
same,Potency,[7],61.1 µM (active)
same,activation,[8],0.13% (inactive)
same,Potency,[9],inactive
same,Potency,[10],inactive
same,max response,[11],7.41% (inactive)
CCC/C=C/C=C/C(=O)OC1/C(=C/C(=O)OC)CC2CC(C(C)O)OC(=O)CC(O)CC3CC(OC(C)=O)C(C)(C)C(O)(CC4C/C(=C/C(=O)OC)CC(/C=C\C(C)(C)C1(O)O2)O4)O3 (configuration not stated),Potency,7G8,0.708 µM (active)
same,Potency,W2,0.953 µM (active)
NC(Cc1ccc(Oc2cc(I)c(O)c(I)c2)c(I)c1)C(=O)O (configuration not stated),Potency,7G8,inactive
CC[C@@H](CO)Nc1nc(NCc2ccccc2)c2ncn(C(C)C)c2n1,Potency,[12],inactive
CCN(CC)C(=O)N[C@@H]1C=C2c3cccc4[nH]cc(c34)C[C@H]2N(C)C1,Potency,7G8,8.91 µM (active)
same,Potency,W2,5.36 µM (active)
CC(CO)NC(=O)C1C=C2c3cccc4[nH]cc(c34)CC2N(C)C1 (configuration not stated),Potency,7G8,inactive
same,Potency,W2,inactive
CN(C)C1C(=O)C(C(N)=O)C(=O)C2(O)C(=O)C3C(=O)c4c(O)cccc4C(C)(O)C3C(O)C12 (configuration not stated),Potency,W2,6.75 µM (active)
CC(=O)Oc1ccc2c3c1OC1[C@@H](OC(C)=O)C=C[C@H]4[C@H](C2)N(C)CC[C@]314 (some centres not stated),Potency,W2,inactive
CCC(=O)OC1(c2ccccc2)CCN(C)CC1C (configuration not stated),Potency,W2,3.79 µM (active)
CC(=O)O[C@H]1C[C@H](O[C@H]2[C@@H](O)CC(O[C@H]3[C@@H](O)C[C@H](O[C@H]4CC[C@@]5(C)[C@H](CC[C@@H]6[C@@H]5CC[C@]5(C)[C@@H](C7=CC(=O)OC7)CC[C@]65O)C4)O[C@@H]3C)O[C@@H]2C)O[C@H](C)[C@H]1O[C@@H]1O[C@H](CO)[C@@H](O)[C@H](O)[C@H]1O (some centres not stated),Potency,W2,inactive
C[C@]12CCC3C(CCC4=C(Cl)C(=O)CC[C@@]43C)C1CCC2O (some centres not stated),Potency,W2,inactive
CN(C)[C@@H](Cc1ccccc1)c1ccccc1,Potency,W2,4.78 µM (active)
CC(C)CCC(=O)OC1CCC2C3CCC4=CC(=O)CC[C@]4(C)C3CC[C@]12C (some centres not stated),Potency,7G8,10 µM (active)
CC1CC[C@@]2(NC1)OC1CC3C4CC[C@@H]5CC(O)CC[C@@]5(C)C4CC[C@]3(C)C1C2C (some centres not stated),Potency,7G8,12.6 µM (active)
O=C1CC2OCC=C3CN4CC[C@]56c7ccccc7N1C5C2[C@H]3C[C@H]46 (some centres not stated),Potency,7G8,11.2 µM (active)
same,Potency,W2,3.38 µM (active)
COC(=O)C1C(OC(=O)c2ccccc2)CC2CCC1N2C (configuration not stated),Potency,7G8,inactive
same,Potency,W2,inactive
C#CCN1CC(=O)N(COC(=O)[C@@H]2[C@@H](C=C(C)C)C2(C)C)C1=O,Potency,[1],inactive
same,max response,[4],-9.7%
same,Potency,[5],inactive
same,Potency,[6],inactive
same,Potency,[13],inactive
same,Potency,7G8,inactive
same,Potency,W2,inactive
COC(C(=O)C(O)C(C)O)C1Cc2cc3cc(OC4CC(OC5CC(O)C(OC)C(C)O5)C(OC(C)=O)C(C)O4)c(C)c(O)c3c(O)c2C(=O)C1OC1CC(OC2CC(OC3CC(C)(O)C(OC(C)=O)C(C)O3)C(O)C(C)O2)C(O)C(C)O1 (configuration not stated),Potency,7G8,0.112 µM (active)
same,Potency,W2,0.426 µM (active)
C[C@]12CC[C@H]3[C@@H](CC[C@@]45O[C@@H]4C(=O)C(C#N)C[C@]35C)[C@@H]1CC[C@@H]2O (some centres not stated),Potency,7G8,inactive
C[C@@H](N)[C@@H](O)c1ccc(O)c(O)c1,Potency,7G8,inactive
same,Potency,W2,inactive
C#C[C@]1(O)CC[C@H]2[C@@H]3CCC4=CC(=O)CCC4(C)[C@H]3CCC21C (some centres not stated),Potency,W2,inactive
C#CC1(O)C=CC2C3CCC4=CC(=O)CCC4C3CCC21CC (configuration not stated),Potency,7G8,12.6 µM (active)
same,Potency,W2,6.01 µM (active)
CCCC(C)C1(CC)C(=O)NC(=S)NC1=O (configuration not stated),Potency,W2,9.53 µM (active)
CCCCN(CC)c1c([N+](=O)[O-])cc(C(F)(F)F)cc1[N+](=O)[O-],Potency,[12],inactive
same,Potency,[3],inactive
same,max response,[4],41.5%
same,Potency,[13],inactive
same,Potency,[7],inactive
same,activation,[14],-2.46% (inactive)
same,Potency,[9],inactive
same,Potency,[10],inactive
same,max response,[11],3.44% (inactive)
CC(C)N(C(=O)CCl)c1ccccc1,Potency,[15],15.8 µM [inhibitor] (active)
same,Potency,[16],39.8 µM (active)
same,Potency,[7],17.2 µM (active)
same,Potency,[10],inactive
N#Cc1c(Cl)c(Cl)c(Cl)c(C#N)c1Cl,Potency,[12],inactive
same,Potency,[9],inactive
CC1=CC(=O)c2c(O)cccc2C1=O,Potency,[12],inactive
COc1cc2c(cc1OC)-c1c(OC)c(OC)c(C=O)c3c1[C@H](C2)N(C)CC3,Potency,[12],inactive
CN(CCC(N)CC(=O)NC1C=CC(n2ccc(N)nc2=O)OC1C(=O)O)C(=N)N (configuration not stated),Potency,[12],inactive
O=C(NC(=O)c1c(F)cccc1F)Nc1ccc(Cl)cc1,Potency,[15],inactive
same,Potency,[1],inactive
same,activation,[2],1.72% (inactive)
same,max response,[4],-32.8%
same,Potency,[5],inactive
same,Potency,[13],inactive
same,Potency,[17],15.8 µM (active)
same,activation,[8],0.393% (inactive)
same,Potency,[10],inactive
same,max response,[11],11% (inactive)
COc1ccc(C2Oc3c(I)c(OC)cc(OC)c3CC2O)cc1OC (configuration not stated),Potency,[12],inactive
COC(=O)/C(C)=C\CC12OC(C)(C)C3CC(C=C4C(=O)c5c(OC)c6c(c(CC=C(C)C)c5OC431)OC(C)(CCC=C(C)C)C=C6)C2=O (configuration not stated),Potency,[12],inactive
